# Reference: the supplement of paper PMC4022240
# ± gives the standard deviation.
# Target: T1, HaloTag-ATRX ADD domain (163-292)
# T1 chain: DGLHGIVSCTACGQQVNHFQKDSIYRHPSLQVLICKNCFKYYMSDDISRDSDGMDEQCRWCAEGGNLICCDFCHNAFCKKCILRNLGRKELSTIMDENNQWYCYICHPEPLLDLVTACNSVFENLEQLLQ
# Experiment: peptide microarray binding signal (635 nm), min-max normalized on array (fraction of array maximum); higher = stronger binding
# Details: peptide region: Unmod H1 variant; binder concentration: 50 nM
# Outline: (§1)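 An Axon GenePix 4000B scanned the arrays at 635 nm for signal and at 532 nm to catch misprints. Those arrays held histone 13-mer peptide–cellulose conjugates printed in triplicate on nitrocellulose with a Cy3 tracer, blocked overnight at 4°C and probed for 1 h at 4°C with biotin-labelled HaloTag reader fusions (10 nM to 1 μM) plus streptavidin-Alexa Fluor 647 or with rabbit histone antibodies (1:10,000 to 1:2,000) plus anti-rabbit Alexa 647. Each binding signal is a triplicate-spot mean intensity, scaled min-max within its library.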
row,Binder,peptide microarray binding signal
1,KAASGEAKPKAKK [Unmod H1 variant K A A S G E A K P K A K K],0.0252 ± 0.0022
2,TKPKTAKPKKAAP [Unmod H1 variant T K P K T A K P K K A A P],0.0172 ± 0.00023
3,VKKKARKSAGAAK [Unmod H1 variant V K K K A R K S A G A A K],0.0176 ± 0.00024
4,PKKAKKPAAAAGA [Unmod H1 variant P K K A K K P A A A A G A],0.0116 ± 7.8e-05
5,TLVQTKGTGASGS [Unmod H1 variant T L V Q T K G T G A S G S],0.0308 ± 0.012
6,PPVSELITKAVAA [Unmod H1 variant P P V S E L I T K A V A A],0.0304 ± 0.017
7,AKKPAGAAKKPKK [Unmod H1 variant A K K P A G A A K K P K K],0.00931 ± 0.00023
8,KPKAAKARVTKPK [Unmod H1 variant K P K A A K A R V T K P K],0.0178 ± 0.00067
9,KTAKPKKAAPKKK [Unmod H1 variant K T A K P K K A A P K K K],0.01737 ± 0.0001
10,EKNNSRIKLGLKS [Unmod H1 variant E K N N S R I K L G L K S],0.0196 ± 0.00022

# Same assay, conditions: peptide region: Unmod H1 variant; binder concentration: 500 nM
row,Binder,peptide microarray binding signal
1,KAASGEAKPKAKK [Unmod H1 variant K A A S G E A K P K A K K],0.0245 ± 0.0017
2,TKPKTAKPKKAAP [Unmod H1 variant T K P K T A K P K K A A P],0.0103 ± 0.00048
3,VKKKARKSAGAAK [Unmod H1 variant V K K K A R K S A G A A K],0.0081 ± 0.00035
4,PKKAKKPAAAAGA [Unmod H1 variant P K K A K K P A A A A G A],0.00771 ± 0.00013
5,TLVQTKGTGASGS [Unmod H1 variant T L V Q T K G T G A S G S],0.0171 ± 0.0029
6,PPVSELITKAVAA [Unmod H1 variant P P V S E L I T K A V A A],0.00833 ± 0.00045
7,AKKPAGAAKKPKK [Unmod H1 variant A K K P A G A A K K P K K],0.00786 ± 0.00022
8,KPKAAKARVTKPK [Unmod H1 variant K P K A A K A R V T K P K],0.0125 ± 0.0019
9,KTAKPKKAAPKKK [Unmod H1 variant K T A K P K K A A P K K K],0.00729 ± 0.00021
10,EKNNSRIKLGLKS [Unmod H1 variant E K N N S R I K L G L K S],0.0155 ± 0.00098

# Target: HaloTag-ING2 PHD (mouse Ing2 200-280)
# Experiment: as above
# Details: peptide region: Unmod H1 variant; binder concentration: 10 nM
# Outline: as §1
row,Binder,peptide microarray binding signal
1,KAASGEAKPKAKK [Unmod H1 variant K A A S G E A K P K A K K],0.007579 ± 5.8e-05
2,TKPKTAKPKKAAP [Unmod H1 variant T K P K T A K P K K A A P],0.00173 ± 2.1e-05
3,VKKKARKSAGAAK [Unmod H1 variant V K K K A R K S A G A A K],0.00203 ± 4.1e-05
4,PKKAKKPAAAAGA [Unmod H1 variant P K K A K K P A A A A G A],0.00322 ± 4.7e-05
5,TLVQTKGTGASGS [Unmod H1 variant T L V Q T K G T G A S G S],0.00734 ± 0.00017
6,PPVSELITKAVAA [Unmod H1 variant P P V S E L I T K A V A A],0.00382 ± 0.00018
7,AKKPAGAAKKPKK [Unmod H1 variant A K K P A G A A K K P K K],0.003103 ± 3e-05
8,KPKAAKARVTKPK [Unmod H1 variant K P K A A K A R V T K P K],0.00173 ± 3.7e-05
9,KTAKPKKAAPKKK [Unmod H1 variant K T A K P K K A A P K K K],0.00203 ± 5.4e-05
10,EKNNSRIKLGLKS [Unmod H1 variant E K N N S R I K L G L K S],0.00585 ± 0.0006

# Same assay, conditions: peptide region: Unmod H1 variant; binder concentration: 100 nM
row,Binder,peptide microarray binding signal
1,KAASGEAKPKAKK [Unmod H1 variant K A A S G E A K P K A K K],0.0113 ± 0.0012
2,TKPKTAKPKKAAP [Unmod H1 variant T K P K T A K P K K A A P],0.00567 ± 0.00041
3,VKKKARKSAGAAK [Unmod H1 variant V K K K A R K S A G A A K],0.00553 ± 0.00055
4,PKKAKKPAAAAGA [Unmod H1 variant P K K A K K P A A A A G A],0.00652 ± 0.00013
5,TLVQTKGTGASGS [Unmod H1 variant T L V Q T K G T G A S G S],0.0165 ± 0.00046
6,PPVSELITKAVAA [Unmod H1 variant P P V S E L I T K A V A A],0.00397 ± 0.00022
7,AKKPAGAAKKPKK [Unmod H1 variant A K K P A G A A K K P K K],0.00765 ± 0.00058
8,KPKAAKARVTKPK [Unmod H1 variant K P K A A K A R V T K P K],0.00439 ± 0.00016
9,KTAKPKKAAPKKK [Unmod H1 variant K T A K P K K A A P K K K],0.00532 ± 0.00022
10,EKNNSRIKLGLKS [Unmod H1 variant E K N N S R I K L G L K S],0.0201 ± 0.0018

# Target: anti-H3K4me3 antibody ab8580
# Experiment: as above
# Details: peptide region: Unmod H1 variant; binder concentration: 1:2,000 dilution
# Outline: as §1
row,Binder,peptide microarray binding signal
1,KAASGEAKPKAKK [Unmod H1 variant K A A S G E A K P K A K K],0.000831 ± 4.9e-05
2,TKPKTAKPKKAAP [Unmod H1 variant T K P K T A K P K K A A P],0.00108 ± 6.8e-05
3,VKKKARKSAGAAK [Unmod H1 variant V K K K A R K S A G A A K],0.00145 ± 0.00015
4,PKKAKKPAAAAGA [Unmod H1 variant P K K A K K P A A A A G A],0.000736 ± 1.2e-05
5,TLVQTKGTGASGS [Unmod H1 variant T L V Q T K G T G A S G S],0.00255 ± 9.7e-05
6,PPVSELITKAVAA [Unmod H1 variant P P V S E L I T K A V A A],0.00296 ± 0.001
7,AKKPAGAAKKPKK [Unmod H1 variant A K K P A G A A K K P K K],0.0006041 ± 5.8e-06
8,KPKAAKARVTKPK [Unmod H1 variant K P K A A K A R V T K P K],0.00051 ± 1.5e-05
9,KTAKPKKAAPKKK [Unmod H1 variant K T A K P K K A A P K K K],0.000755 ± 3e-05
10,EKNNSRIKLGLKS [Unmod H1 variant E K N N S R I K L G L K S],0.00196 ± 0.00038

# Same assay, conditions: peptide region: Unmod H1 variant; binder concentration: 1:10,000 dilution
row,Binder,peptide microarray binding signal
1,KAASGEAKPKAKK [Unmod H1 variant K A A S G E A K P K A K K],0.00171 ± 4.3e-05
2,TKPKTAKPKKAAP [Unmod H1 variant T K P K T A K P K K A A P],0.00097 ± 9.9e-06
3,VKKKARKSAGAAK [Unmod H1 variant V K K K A R K S A G A A K],0.00143 ± 2.4e-05
4,PKKAKKPAAAAGA [Unmod H1 variant P K K A K K P A A A A G A],0.001541 ± 1.5e-05
5,TLVQTKGTGASGS [Unmod H1 variant T L V Q T K G T G A S G S],0.00388 ± 0.00013
6,PPVSELITKAVAA [Unmod H1 variant P P V S E L I T K A V A A],0.0028 ± 0.00019
7,AKKPAGAAKKPKK [Unmod H1 variant A K K P A G A A K K P K K],0.00217 ± 0.0002
8,KPKAAKARVTKPK [Unmod H1 variant K P K A A K A R V T K P K],0.00097 ± 4e-05
9,KTAKPKKAAPKKK [Unmod H1 variant K T A K P K K A A P K K K],0.000913 ± 1.6e-05
10,EKNNSRIKLGLKS [Unmod H1 variant E K N N S R I K L G L K S],0.00137 ± 4.9e-05

# Target: anti-H3K9me3 antibody ab8898
# Experiment: as above
# Details: peptide region: Unmod H1 variant; binder concentration: 1:2,000 dilution
# Outline: as §1
row,Binder,peptide microarray binding signal
1,KAASGEAKPKAKK [Unmod H1 variant K A A S G E A K P K A K K],0.000483 ± 1.7e-05
2,TKPKTAKPKKAAP [Unmod H1 variant T K P K T A K P K K A A P],0.000227 ± 4.1e-06
3,VKKKARKSAGAAK [Unmod H1 variant V K K K A R K S A G A A K],0.000272 ± 4.9e-06
4,PKKAKKPAAAAGA [Unmod H1 variant P K K A K K P A A A A G A],0.000483 ± 9.2e-06
5,TLVQTKGTGASGS [Unmod H1 variant T L V Q T K G T G A S G S],0.0019 ± 0.00012
6,PPVSELITKAVAA [Unmod H1 variant P P V S E L I T K A V A A],0.00106 ± 4.4e-05
7,AKKPAGAAKKPKK [Unmod H1 variant A K K P A G A A K K P K K],0.000423 ± 8.2e-06
8,KPKAAKARVTKPK [Unmod H1 variant K P K A A K A R V T K P K],0.000166 ± 1.8e-06
9,KTAKPKKAAPKKK [Unmod H1 variant K T A K P K K A A P K K K],0.000121 ± 1.3e-06
10,EKNNSRIKLGLKS [Unmod H1 variant E K N N S R I K L G L K S],0.000317 ± 5.6e-06

# Same assay, conditions: peptide region: Unmod H1 variant; binder concentration: 1:10,000 dilution
row,Binder,peptide microarray binding signal
1,KAASGEAKPKAKK [Unmod H1 variant K A A S G E A K P K A K K],0.001211 ± 1.2e-05
2,TKPKTAKPKKAAP [Unmod H1 variant T K P K T A K P K K A A P],0.000577 ± 6.2e-06
3,VKKKARKSAGAAK [Unmod H1 variant V K K K A R K S A G A A K],0.000634
4,PKKAKKPAAAAGA [Unmod H1 variant P K K A K K P A A A A G A],0.00098
5,TLVQTKGTGASGS [Unmod H1 variant T L V Q T K G T G A S G S],0.00231 ± 7.5e-05
6,PPVSELITKAVAA [Unmod H1 variant P P V S E L I T K A V A A],0.00144 ± 5.7e-05
7,AKKPAGAAKKPKK [Unmod H1 variant A K K P A G A A K K P K K],0.00104 ± 1.1e-05
8,KPKAAKARVTKPK [Unmod H1 variant K P K A A K A R V T K P K],0.000404 ± 4.4e-06
9,KTAKPKKAAPKKK [Unmod H1 variant K T A K P K K A A P K K K],0.000577 ± 6.2e-06
10,EKNNSRIKLGLKS [Unmod H1 variant E K N N S R I K L G L K S],0.00098
